Assay outcomes: PubChem, several laboratories
In the library only some 3.5% were active in any assay of this set; here they are far more common.
Myeloid diff MLP: induction of myeloid progenitor differentiation, primary screen, cell-based, flow cytometry, MLPCN library; ER-HoxA9 myeloid progenitors, lysozyme-GFP differentiation; calls only at 10 µM; 1% of 360,000 active;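 active means normalized GFP-positive differentiation at or above the plate's own cutoff, the solvent-only control mean plus 3 SD; inconclusive means no clear call, values can overlap the other calls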;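 further: cells exposed to compound for four days before flow analysis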
CHRM1 agonist: human M1 muscarinic receptor agonists, primary screen, Fluo-8 calcium fluorescence, CHO-K1 cells, HTS; AID 588814, 2011; CHO-K1 hM1, agonist mode; 0% DMSO, 100% acetylcholine EC100; 0.33% of 360,000 active; activation, % at 3 µM; Muscarinic acetylcholine receptor M1 (Homo sapiens), P11229;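 active means activation above the run's mean compound activation plus 3 SD, cut at about 16% in these data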;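 further: peak over basal fluorescence ratio within a 140 s kinetic read after compound addition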
SKN-1 inh: suppressors of acrylamide-induced Pgst-4::GFP reporter in worms, primary screen, SKN-1 inhibitor project, whole organism, uHTS, GFP/RFP fluorescence ratio, strain VP596; C. elegans VP596 Pgst-4::GFP/RFP ratio, 24 h; inhibition, % at 21.8 µM; 0.49% of 360,000 active;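 active means interference check ratio from 0.5 to 1.5 plus GFP to RFP signal ratio inhibition reaching or exceeding a fixed threshold, cut at about 30% in these data, passing the limit was not always enough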
CHRM1 PAM: human M1 muscarinic receptor positive allosteric modulators, primary screen, CHO-K1 cells, Fluo-8 calcium fluorescence, 1536-well. Muscarinic acetylcholine receptor M1 (Homo sapiens), P11229. AID 588819, 2011. activation, % at 3 µM. CHO-K1 hM1, ACh EC20; 0% = ACh EC20, 100% = maximal ACh. 0.088% of 360,000 active; in the data active means activation above about 19%, passing the limit was not always enough
M1 antag: human M1 muscarinic receptor antagonists, primary screen, CHO-K1 cells, Fluo-8 calcium fluorescence, 1536-well; Muscarinic acetylcholine receptor M1 (Homo sapiens), P11229; CHO-K1 hM1, ACh EC80 antagonist; inhibition, % at 3 µM; 1.3% of 360,000 active;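 active means percent inhibition above its own plate's cutoff, namely the mean of that plate's compound wells plus 3 SD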;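 further: peak over basal fluorescence ratio during 140 s after agonist addition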
ATG4B inhibitor: ATG4B protease inhibitors, primary screen, biochemical, fluorescence, uHTS; inhibition, % at 8.33 µM; ATG4B cleavage of LC3-PLA2, NBD-HPC fluorescence, 1 h; 0.51% of 340,000 active; Cysteine protease ATG4B (Homo sapiens), Q9Y4P1; in the data active means inhibition above about 40%
Target sequence (Q9Y4P1 whole entry, looked up): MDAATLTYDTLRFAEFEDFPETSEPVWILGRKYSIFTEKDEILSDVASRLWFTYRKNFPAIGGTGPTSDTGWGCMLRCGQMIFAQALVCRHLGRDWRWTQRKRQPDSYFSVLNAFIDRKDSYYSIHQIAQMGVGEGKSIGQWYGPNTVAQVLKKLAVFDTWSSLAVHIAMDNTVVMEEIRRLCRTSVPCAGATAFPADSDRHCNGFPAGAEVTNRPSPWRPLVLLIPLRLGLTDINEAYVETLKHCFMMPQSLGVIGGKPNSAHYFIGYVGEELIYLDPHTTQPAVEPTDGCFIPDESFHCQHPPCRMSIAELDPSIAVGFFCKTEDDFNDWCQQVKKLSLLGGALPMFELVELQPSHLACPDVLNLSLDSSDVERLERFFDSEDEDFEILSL
Numbers stand for hits; n = inactive; u = inconclusive; x = no result shown; + = active, no number.

SMILES | Myeloid diff MLP | CHRM1 agonist | SKN-1 inh | CHRM1 PAM | M1 antag | ATG4B inhibitor
NNC(=O)c1ccc(COc2cccc3cccnc23)cc1 | + | n | n | n | n | n
CCCNC(=O)c1ccc(COc2ccc(CCC)cc2OC)o1 | n | n | n | n | n | n
CCc1nc2ccc(C(=O)N(C)CCCN(C)C)cn2c1N(C)Cc1cc2ccccc2s1 | n | n | n | n | 38 | x
O=C(NC1(Cc2ccccc2)CCN(Cc2ccc(-c3ccccc3)cc2)C1=O)c1ccccc1 (stereo not drawn) | n | n | n | n | 37 | n
CC(=O)Nc1cccc(-c2ccnc3c2CC(C(=O)NCCC(F)(F)F)O3)c1 (stereo not drawn) | n | n | n | n | n | x
O=C(NCc1ccccc1CN1CCCC1)c1ccc(Cl)c(N2CCCC2=O)c1 | n | n | n | n | n | n
CN(Cc1cccnc1)C(=O)c1cc(S(=O)(=O)Nc2ccccc2F)ccc1Cl | n | n | n | n | n | n
NC(=O)c1ccc(NC(=O)c2ccc(CN3CCOCC3)cc2)cc1 | n | n | n | n | n | n
COc1cc(Cl)ccc1OC1(C)CCN(Cc2cccn2-c2nccs2)C1 (stereo not drawn) | n | n | n | n | n | x
Cc1nn(Cc2c(F)c(F)c(F)c(F)c2F)c(C)c1NC(=O)c1ccc(COc2ccccc2Cl)cc1 | n | n | n | n | n | n
CC1(C(=O)NCc2ccccc2)CCC(=O)N1C1CC1 (stereo not drawn) | n | n | n | n | n | x
O=C(Nc1ccccc1Cl)N1CCN(c2ccc3nnc(-c4ccc(F)cc4)n3n2)CC1 | n | n | n | n | n | n
COc1ccc(-c2cc(C(=O)O)c3sc(N4CCCCC4)nc3n2)cc1OC | n | n | n | n | n | n
CN(CC(=O)Nc1cccc(S(=O)(=O)N2CCCC2)c1)CC(=O)Nc1ccc(Cl)c(C(F)(F)F)c1 | n | n | n | n | 26.3 | n
O=C(COC(=O)c1cccnc1Cl)NCc1ccc2c(c1)OCO2 | n | n | n | n | n | n
O=C(c1cc(C2CC2)nn1-c1ccccc1)N1CCN(S(=O)(=O)c2cccc(F)c2)CC1 | n | n | n | n | 29.8 | n
O=C(/C=C/c1c[nH]c2ccccc12)c1ccccc1 | n | n | n | n | n | n
COc1ccc(-c2[nH]ncc2N=Nc2cc(C)cc(C)c2)cc1 | + | n | n | n | n | n
O=C(NC(=S)Nc1ccc(CN2CCOCC2)cc1)c1ccc(-c2ccc(Br)cc2)o1 | x | x | x | x | x | n
O=C1C2C3C=CC(C3)C2C(=O)N1c1ccc(N2CCN(c3ccccn3)CC2)c([N+](=O)[O-])c1 (stereo not drawn) | n | n | n | n | 39 | n
Cc1cc(-c2nc3cc(F)ccc3s2)ccc1N | n | n | 83 | n | n | n
COc1ccc(NC(=O)C2Cc3c(-c4cccc(F)c4)ccnc3O2)cn1 (stereo not drawn) | n | n | n | n | n | x
CCOc1cc(CNCCSc2nnnn2C)cc(Br)c1OCc1ccccc1 | n | n | n | n | 29 | n
O=C(CCN1CCN(S(=O)(=O)c2ccc(Cl)cc2)CC1)Nc1ccc(F)cc1 | n | n | 46 | n | n | n
Cc1ccc(-n2nc3c(c2NC(=O)c2c(-c4ccccc4Cl)noc2C)CSC3)cc1 | x | x | x | x | x | 42.6
SMILES | Myeloid diff MLP | CHRM1 agonist | SKN-1 inh | CHRM1 PAM | M1 antag | ATG4B inhibitor
Brc1ccc(OCc2nc(-c3ccccn3)n[nH]2)cc1 | n | n | 28.2 | n | n | n
COc1cc(SC)ccc1C(=O)Nc1nccs1 | n | n | 44.2 | n | n | n
CCCc1nnc(NC(=O)c2cc3ccccc3o2)s1 | + | n | n | n | n | n
O=[N+]([O-])c1cc(Br)ccc1C[n+]1ccccc1 | n | n | n | n | n | n
Cc1ccc(CN2C(=O)C(CC(C)C)Nc3ncnc(N4CCN(c5ccccc5)CC4)c32)cc1 (stereo not drawn) | n | n | n | n | n | n
CC(=O)c1cccc(NC(=O)C(C)OC(=O)c2cccc(S(=O)(=O)N3CCN(C)CC3)c2)c1 (stereo not drawn) | n | 68 | n | n | 71 | n
